{
  "source": "PubChem BioAssay AID1851",
  "about": "(National Center for Advancing Translational Sciences (NCATS), 2009)",
  "note": "Screen size: about 16,000 compounds; about 2,600 (16%) were called active. Inconclusive results (about 20%) are left out. The call rests on the fitted dose curve; in most records, active means well fitted curve in the direction sought with a large enough effect; inconclusive means small, poorly fitted or top-dose-only effect, or effect the other way; inactive means no such curve, though single readings can be large or run the other way. Only a sample is shown. On the % scale 0 is the no-effect control and ±100 the full control effect.",
  "data": [
    {"molecular_target": "Cytochrome P450 2D6 (Homo sapiens) (UniProt P10635)", "sequence (P10635 whole entry, looked up)": "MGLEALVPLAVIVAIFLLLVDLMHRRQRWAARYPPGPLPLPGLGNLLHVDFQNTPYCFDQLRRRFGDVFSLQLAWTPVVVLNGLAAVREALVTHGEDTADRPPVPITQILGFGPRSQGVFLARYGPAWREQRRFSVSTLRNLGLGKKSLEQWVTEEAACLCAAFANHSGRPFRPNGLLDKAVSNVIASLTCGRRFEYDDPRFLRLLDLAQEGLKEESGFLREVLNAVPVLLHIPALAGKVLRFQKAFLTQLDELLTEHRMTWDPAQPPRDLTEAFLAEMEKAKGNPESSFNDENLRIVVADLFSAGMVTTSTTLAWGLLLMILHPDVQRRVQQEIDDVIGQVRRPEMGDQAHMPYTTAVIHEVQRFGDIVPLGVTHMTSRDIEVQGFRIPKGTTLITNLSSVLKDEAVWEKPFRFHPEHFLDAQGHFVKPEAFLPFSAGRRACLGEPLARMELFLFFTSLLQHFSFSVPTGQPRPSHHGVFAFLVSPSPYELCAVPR", "experiment": "Cytochrome panel assay with activity outcomes", "conditions": "recombinant CYP, pro-luciferin dealkylation, luminescence, p450-cyp2d6; series mostly up to 57.1 µM", "values": [
      {"molecule": "COc1ccc(NC(=O)N2CCCC2C(=O)Nc2ccccc2)cc1", "note": "(configuration not stated)", "AC50": "inactive"},
      {"molecule": "Cc1ccc(S(=O)(=O)N2CCN(C(=O)C3COc4ccccc4O3)CC2)cc1C", "note": "(configuration not stated)", "AC50": "inactive"},
      {"molecule": "COc1ccc(/C=N/NC(N)=S)cc1OC(=O)c1cccc2ccccc12", "AC50": "inactive"},
      {"molecule": "O=C(Cc1ccccc1)Nc1ccccc1N1CCOCC1", "AC50": "inactive"},
      {"molecule": "Oc1ccc(Br)cc1CNn1cnnc1", "AC50": "inactive"},
      {"molecule": "COc1ccc(C2C(C#N)=C(N)OC3=C2C(=O)CC(C)(C)C3)c([N+](=O)[O-])c1OC", "note": "(configuration not stated)", "AC50": "inactive"},
      {"molecule": "Cc1ccccc1-c1cncnc1NCc1ccccc1", "AC50": "12.6 µM (active)"},
      {"molecule": "CC(C)OC(=O)CC12CN(C)CC(CC(=O)OC(C)C)(CN(C)C1)C2=O", "AC50": "2.51 µM (active)"},
      {"molecule": "O=C1C2C3C=CC(C3)C2C(=O)N1c1ncn[nH]1", "note": "(configuration not stated)", "AC50": "inactive"},
      {"molecule": "O=C(Nc1ccc(S(=O)(=O)N2CCCCC2)cc1)c1ccc(CN2CCc3ccccc3C2)cc1", "AC50": "0.251 µM (active)"},
      {"molecule": "COc1ccc(-n2c(C)nn(C)c2=O)cc1", "AC50": "inactive"},
      {"molecule": "COc1ccc(CC(=O)NC(=S)Nc2ccc(S(=O)(=O)NC(C)(C)C)cc2)cc1", "AC50": "inactive"},
      {"molecule": "COc1ccccc1N1CCN(CCn2c(=O)[nH]c3c([nH]c4ccccc43)c2=O)CC1", "AC50": "inactive"},
      {"molecule": "COc1ccc(C2=NOC(C(=O)NCCN3CCOCC3)C2)cc1", "note": "(configuration not stated)", "AC50": "inactive"},
      {"molecule": "Cc1ccc(NC2=NC(c3ccccc3)n3c(nc(C)cc3=O)N2)c(C)c1", "note": "(configuration not stated)", "AC50": "inactive"},
      {"molecule": "Cc1ccc(-c2ccnc(=S)[nH]2)cc1", "AC50": "inactive"},
      {"molecule": "COc1ccc(-c2cc(C(F)(F)F)nc(N3CCOCC3)n2)cc1OC", "AC50": "inactive"},
      {"molecule": "COc1ccc(-c2csc(NC(=O)CCn3cnc4ccccc4c3=O)n2)cc1OC", "AC50": "inactive"},
      {"molecule": "Clc1ccc(-c2nnc(CCc3ccccc3)o2)c(Cl)c1", "AC50": "11.2 µM (active)"},
      {"molecule": "O=C(CSc1nc2ccccc2[nH]1)Nc1c(F)cccc1F", "AC50": "inactive"},
      {"molecule": "O=C(O)CCSCc1ccccc1", "activity, negative = inhibition": "-5.23% [at 11.4 µM] (inactive)"},
      {"molecule": "COc1cccc(-c2nnc3n2N=C(C(C)(C)C)CS3)c1", "AC50": "inactive"},
      {"molecule": "Cc1cccc(OC(=O)CN2C(=O)C3C4CCC(C4)C3C2=O)c1C", "note": "(configuration not stated)", "AC50": "inactive"},
      {"molecule": "COCCNc1ncnc2ccc(-c3ccoc3)cc12", "AC50": "inactive"},
      {"molecule": "O=C(CCc1ccccc1)Nc1nncs1", "AC50": "14.1 µM (active)"},
      {"molecule": "Cc1ccccc1NC1=C(C(=O)c2ccccc2)N(C)S(=O)(=O)c2ccccc21", "AC50": "inactive"},
      {"molecule": "CNc1ncnc2c1ncn2[C@@H]1O[C@@H](CO)[C@H](O)[C@@H]1O", "AC50": "inactive"},
      {"molecule": "Cn1nc(C(F)(F)F)c(/C=N/OC(=O)c2ccc(Cl)cc2)c1Cl", "AC50": "15.8 µM (active)"},
      {"molecule": "CCOC(=O)c1cc2c(=O)n3ccccc3nc2n(CCOC)c1=NC(=O)C(C)(C)C", "AC50": "inactive"},
      {"molecule": "N#Cc1nc(-c2ccc(OCc3ccccc3)cc2)oc1NCCN1CCOCC1", "AC50": "inactive"},
      {"molecule": "Fc1ccccc1NC(=S)NCCc1ccccc1", "AC50": "15.8 µM (active)"},
      {"molecule": "CCOC(=O)c1cnn(CCOC(=O)C(C)(C)C)c1NC(=O)C(C)(C)C", "AC50": "inactive"},
      {"molecule": "COc1ccc(NC(=O)CCNS(=O)(=O)c2ccc3c(c2)c(=O)n(C)c(=O)n3C)cc1", "AC50": "inactive"},
      {"molecule": "COc1c2ccoc2nc2c(OC)c(OC[C@H](O)C(C)(C)O)ccc12", "activity, negative = inhibition": "-1.44% [at 25.6 µM] (inactive)"},
      {"molecule": "COc1cc(/C=C(/C#N)c2nc3ccccc3[nH]2)ccc1OCC(=O)Nc1ccccc1C", "AC50": "inactive"},
      {"molecule": "O=C(CN(Cc1ccccc1Cl)C(=O)c1ccc(CN2CCOCC2)o1)NCC1CCCO1", "note": "(configuration not stated)", "AC50": "7.08 µM (active)"},
      {"molecule": "CC(=O)c1c(C(C)=O)c(C)n(NC(=O)c2ccncc2)c1C", "AC50": "inactive"},
      {"molecule": "O=C(NC1CCCCC1)C12CC3CC(C1)CC(n1cncn1)(C3)C2", "AC50": "11.2 µM (active)"},
      {"molecule": "COc1ccc2nc(N3CCCC(C(=O)NCCCN4CCN(C)CC4)C3)sc2c1", "note": "(configuration not stated)", "AC50": "11.2 µM (active)"},
      {"molecule": "CCC(=O)N(Cc1ccco1)c1nc(-c2ccccc2)cs1", "AC50": "inactive"},
      {"molecule": "O=C(O)c1cc(=O)[nH]c(SCc2ccccc2)n1", "activity, negative = inhibition": "4.29% [at 11.4 µM] (inactive)"},
      {"molecule": "O=C(O)[C@@H]1[C@@H](C(=O)NCc2cccnc2)[C@@H]2C=C[C@@H]1O2", "activity, negative = inhibition": "20.9% [at 11.4 µM] (inactive)"},
      {"molecule": "CN(C)Cc1ccccc1-c1cncnc1NCc1cccnc1", "AC50": "6.31 µM (active)"},
      {"molecule": "Cc1cccnc1NC(=O)C12CCC(C)(C(=O)O1)C2(C)C", "note": "(configuration not stated)", "AC50": "inactive"},
      {"molecule": "CCOC(=O)c1ccccc1OCc1cc(/C=N/n2cnnc2)ccc1OC", "AC50": "inactive"},
      {"molecule": "CCOC(=O)c1cnc2c(cnn2CC)c1NN=C(C)C", "AC50": "inactive"},
      {"molecule": "O=C(Cc1ccc(Cl)cc1)Nc1cccc(-c2nnc(-c3ccco3)o2)c1", "AC50": "inactive"},
      {"molecule": "C[C@@H](c1ccccc1)N1C(=O)[C@H]2[C@H]3[C@H](O)[C@H](O)C/C(=N/OCc4ccccc4)[C@H]3CC[C@@H]2C1=O", "activity, negative = inhibition": "6.68% [at 11.4 µM] (inactive)"},
      {"molecule": "O=C(O)Cc1ccc2c(c1)N(S(=O)(=O)c1cccc(C(F)(F)F)c1)CC(C(=O)O)O2", "note": "(configuration not stated)", "AC50": "inactive"},
      {"molecule": "COC(=O)[C@@H]1O[C@@H](SCCN)[C@@H](O)[C@H](O)[C@H]1O", "activity, negative = inhibition": "-0.405% [at 11.4 µM] (inactive)"},
      {"molecule": "CCOc1[nH]n(-c2ccc(Cl)cc2)c(=O)c1C=Nc1ccc(Cl)cc1", "AC50": "inactive"},
      {"molecule": "Cc1ccc(NC(=O)/C(=C\\c2ccc([N+](=O)[O-])cc2)NC(=O)c2ccccc2)cc1", "AC50": "inactive"}
    ]}
  ]
}
